The values that follow come from PubChem BioAssay AID720540 (National Center for Advancing Translational Sciences (NCATS), 2013).

In all, about 1,300 compounds went through this assay and about 460 (35%) were called active. Roughly 39% stayed inconclusive and do not appear here. The list shows a part of the results. A number with no mark means an inactive call. The call rests on the fitted dose curve; in most records, active means well fitted inhibition curve with a large enough effect; inconclusive means small, poorly fitted or top-dose-only effect; inactive means flat fitted curve, though single readings scatter.

Protein phosphatase EYA2 (Homo sapiens), sequence (O00167 whole entry, looked up): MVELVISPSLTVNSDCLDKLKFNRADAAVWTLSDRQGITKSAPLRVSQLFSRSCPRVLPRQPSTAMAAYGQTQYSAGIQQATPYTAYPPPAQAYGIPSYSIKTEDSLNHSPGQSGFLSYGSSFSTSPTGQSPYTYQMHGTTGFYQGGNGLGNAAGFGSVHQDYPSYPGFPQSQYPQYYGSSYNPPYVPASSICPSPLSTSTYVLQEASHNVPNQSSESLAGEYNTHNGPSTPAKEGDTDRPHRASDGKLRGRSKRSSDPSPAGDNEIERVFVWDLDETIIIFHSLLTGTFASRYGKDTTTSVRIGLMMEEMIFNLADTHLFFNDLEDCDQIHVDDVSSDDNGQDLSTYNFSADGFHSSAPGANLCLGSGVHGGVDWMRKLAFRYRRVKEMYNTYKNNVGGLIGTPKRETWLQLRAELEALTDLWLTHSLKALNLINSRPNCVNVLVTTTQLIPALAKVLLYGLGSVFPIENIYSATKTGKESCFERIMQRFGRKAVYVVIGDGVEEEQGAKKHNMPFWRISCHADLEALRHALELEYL

In the assay the target is Protein phosphatase EYA2 (Homo sapiens) (UniProt O00167). Put plainly: qHTS for Inhibitors of the Phosphatase Activity of Eya2: Confirmatory Assay for Cherry-picked Compounds. Further: nearly all actives have a fitted effect of over 65% in size.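 On activity change, negative = inhibition: 0% = DMSO wells and -100% = EGTA control giving full inhibition.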 Conditions: purified EYA2 phosphatase activity, qHTS confirmation; series mostly up to 46.1 µM; activity change, negative = inhibition: at the top concentration. The source says:
The Eya protein family is an essential co-activator of the Six1 transcription factor. Six1 is a developmental gene that is abnormally re-expressed in a large percentage of breast cancers. This over-expression plays a causal role in the initiation and metastatic development of breast cancers. The Eya family of protein is also found to contain a unique HAD phosphatase domain with protein tyrosine phosphatase activity which can potentially play a role in Six1-mediated breast tumorigenesis. Recently, Eya2 is found to dephosphorylate the histone variant H2AX and direct cells towards DNA repair instead of apoptosis in the event of DNA damage.
A 1536 well format, fluorescence based qHTS assay was developed and used to target the phosphatase activity of Eya2 (AID 488837). Inhibitors found against Eya2 could serve as potential therapeutic tools to inhibit Six1-mediated breast tumorigenesis and to increase the efficiency of radiation and certain chemo therapy. This assay assessed the activity of the primary screen cherry-picked compounds against Eya2. Inhibition is the desired outcome for this assay.
NIH Chemical Genomics Center [NCGC]
NIH Molecular Libraries Probe Centers Network [MLPCN]
Assay Submitter (PI): Rui Zhao, University of Colorado Denver
Eya2 enzyme and 3-O-methyl-fluorescein phosphate (OMFP) substrate working solutions were reconstituted in the buffer reagent consist of 50 mM HEPES pH 7.5, 50 mM NaCl, […], 0.05% BSA and 1 mM DTT. One and a half microliter of 0.2 uM Eya2 working solution was dispensed in a 1536 well Greiner plate (black, medium bind). Twenty-three nanoliter of test compounds and control compound EGTA was transferred to the assay plate using the Kalypsys robotic system equipped with a 1536 pin head. The plate was incubated at room temperature for 10 minutes. One and a half microliter of the 50 uM the OMFP substrate was then dispensed to the assay plate and incubated at room temperature for additional 10 min. The fluorescence signal was read using the PerkinElmer ViewLux plate reader using a 485 nm excitation and 525 nm emission filters. The data was normalized to the positive control for maximum inhibition and DMSO treated wells as negative control.
Turning to `O=C(/C=C\c1ccccc1)Oc1cccc2cccnc12`, the Potency was 7.57 µM (active).
The same measure, in the same setting: in the case of `CCCSC1=N/C(=C\C=C\c2ccco2)C(=O)S1` it was 9.53 µM (active); in that of `Cc1ccc(NC(=O)c2ccc3c(c2)OCO3)cc1S(=O)(=O)N1CCOCC1`, 9.53 µM (active); in that of `CN(C)c1ccc(/C=C2\C(Cl)=Cc3ccccc32)cc1`, 5.36 µM (active).
`O=[N+]([O-])c1ccc(/C=C2\C=Cc3ccccc32)cc1`: the Potency was 4.78 µM (active).
On to `COc1ccc(Nc2nc(C(C)(C)C)nc3c2nnn3Cc2ccccc2Cl)cc1OC`, for which the “activity change, negative = inhibition” value was -23.1%.
`CCN(CC)c1ccc(N=Cc2cc(Br)ccc2O)cc1`: the “activity change, negative = inhibition” value is -1.65%.
`CC1Cc2ccccc2N1C(=O)C1CCCN1S(=O)(=O)c1ccc(Cl)cc1` (stereo not drawn): the “activity change, negative = inhibition” value is 1.17%.
As for `COc1ccc(C(=O)/C=C/Nc2ccc(S(=O)(=O)Nc3nc(C)cc(C)n3)cc2)cc1OC`, the Potency was 13.5 µM (active).
On to `Cc1nn(C)c(Cl)c1CN1CCCC(CO)(Cc2cccc(Cl)c2)C1` (stereo not drawn), for which the “activity change, negative = inhibition” value was -16.1%.
As for `CN(C)c1ccc(N=Nc2ccnc3ccccc23)cc1`, the Potency was 3.38 µM (active).
For the molecule `CN1C(=O)/C(=C2\SC(=S)N(NC(=O)c3cccnc3)C2=O)c2ccccc21`, the Potency is 9.53 µM (active).
`O=C(O)c1cccc2cccc(-c3c4ccc(=O)c(O)c-4oc4c(O)c(O)ccc34)c12`: the Potency was 3.79 µM (active).
As to `COc1ccc(C2CC(c3ccccc3OC(=O)/C=C/c3ccccc3)=NN2C(C)=O)cc1` (stereo not drawn), the Potency is 19 µM (active).
With `O=C(CSc1nnc2c(Cl)cc(Cl)cn12)NC1CCS(=O)(=O)C1` (stereo not drawn), the “activity change, negative = inhibition” value is -4.62%.
Take `Cn1c(N)c(C(=O)CSc2nnc(NC3CCCCC3)s2)c(=O)n(C)c1=O`: the “activity change, negative = inhibition” value was -28.7%.
The same measure, in the same setting: the value for `CCCC[C@@]1(C2CCCC2)Cc2cc(OCC(=O)O)c(Cl)c(Cl)c2C1=O` was -29%.
Regarding `O=C(CCn1c(=O)oc2ccccc21)NCc1ccc2c(c1)OCO2`, the “activity change, negative = inhibition” value was -2.46%.
`CCOc1ccc(NC(=O)COc2ccc3c(c2)CCC3)cc1OC`: the “activity change, negative = inhibition” value is -12.8%.
Regarding `CN(C)S(=O)(=O)n1cnc2ccccc21`, the “activity change, negative = inhibition” value was -1.26%.
Turning to `CC(C)OCCCNC(=O)c1ccccc1NC(=O)C1=CSCCO1`, the “activity change, negative = inhibition” value is -8.43%.
For `CCC(C)Nc1ccc(NC(C)CC)cc1` (stereo not drawn), the Potency is 0.0953 µM (active).
Consider `COc1ccc(C(=O)N2CCOCC2)cc1S(=O)(=O)N1CCCc2ccccc21`, for which the “activity change, negative = inhibition” value was -12.4%.
Still for that read-out and setting: the value for `CCn1c(SCC(=O)N2CCN(c3ccccc3)CC2)nc2c(c1=O)SC(C)C2` (stereo not drawn) was -26.4%.
For `O=C(CSc1ccc(-c2ccccn2)nn1)N1CCCCC1`, the Potency was 7.57 µM (active).
As to `CN(C)c1ccc(/C=C/C=C2/C=Cc3ccccc32)cc1`, the Potency is 4.26 µM (active).
For `O=C1N=c2ccccc2=C1c1sc(Nc2cccc(O)c2)nc1O`, the “activity change, negative = inhibition” value was -24.2%.
On to `Cc1ccc(/C=C/C(=O)Nc2ccc(N(C)C)cc2)o1`, for which the Potency is 19 µM (active).
On the same count and under the same terms, in the case of `CCCOc1ccc(C2C3=C(Nc4nc(N)[nH]c(=O)c42)c2ccccc2C3=O)cc1` (stereo not drawn) it was 3.38 µM (active).
`CN(CC(=O)Nc1cccc(F)c1)C(=O)c1ccc(COc2ccccc2)cc1`: the “activity change, negative = inhibition” value is -2.16%.
As for `c1ccc(-c2ccc(C3=Nn4c(nnc4-c4cc(-c5ccccc5)n[nH]4)SC3)cc2)cc1`, the “activity change, negative = inhibition” value is -22.5%.
Take `CCOC(=O)Cc1nnc(NC(=O)C(CC)Sc2nnc3c4ccccc4n(C)c3n2)s1` (stereo not drawn): the Potency was 16.9 µM (active).
As to `COc1cccc(NC(=O)c2ccc3c(c2)CCN3S(C)(=O)=O)c1`, the “activity change, negative = inhibition” value was -14.2%.
In the case of `COc1ccc(N2CCN(Cc3cc4c(cc3Br)OCCO4)CC2)cc1`, the Potency was 15.1 µM (active).
As to `c1ccc(CSc2ccc3nnc(-c4ccccn4)n3n2)cc1`, the Potency is 19 µM (active).
With `COc1cc(/C=C2/C=Cc3ccccc32)ccc1N(C)C`, the Potency is 6.75 µM (active).
With `CN(C)c1ccc(Sc2ccc3nc(N)nc(N)c3c2)cc1`, the Potency was 6.75 µM (active).
Regarding `COc1cc(N)c(Cl)cc1C(=O)N[C@H]1CCN(CCCOc2ccc(F)cc2)C[C@H]1OC`, the “activity change, negative = inhibition” value is -13.7%.
For `S=C(NCCCc1cnc[nH]1)NCCCN(Cc1ccc(Cl)cc1)c1ccc(-c2ccccc2)cn1`, the Potency was 16.9 µM (active).
For the molecule `Cc1cc(O)cc(O)c1/C=N/NC(=O)c1ccc2c(c1)OCCO2`, the Potency is 7.57 µM (active).
Still for that read-out and setting: in the case of `CCOc1cc(C=NNC(=O)c2cccc(S(=O)(=O)N3CCCC3)c2)ccc1O` it was 6.01 µM (active); in that of `COc1ccc(NC(=O)/C(C#N)=C/c2ccc(-c3ccc(Cl)c(C(=O)O)c3)o2)cc1`, 19 µM (active).
Turning to `COc1cc(NC(=O)c2cccs2)c(OC)cc1NC(=O)Cc1ccccc1`, the Potency was 10.7 µM (active).
Take `CCc1cc2c(=O)[nH]c(-c3ccccn3)nc2s1`: the Potency was 1.69 µM (active).
On to `Cc1ccc(OCCSc2nc3ccccc3n2CCC(=O)O)c(C(C)C)c1`, for which the “activity change, negative = inhibition” value was -23.1%.
In the case of `CCN1C(=O)c2cccc3c(S(=O)(=O)N(C(C)=O)c4ccc(OC(C)=O)cc4)ccc1c23`, the Potency was 15.1 µM (active).
Same read-out and setting: in the case of `CCN(CC)c1ccc(/C=C2\C=Cc3ccccc32)cc1` it was 6.75 µM (active); in that of `COc1ccc(CCNc2nc(-c3ccccn3)cs2)cc1OC`, 7.57 µM (active).
